Consider 40 molecules from PubChem BioAssay (NCI).

Compounds without any hit were thinned out: in the full panel of roughly 83,000, 20% have a hit.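 Note: values are percent growth. 100 is the growth of untreated cells, values between 100 and 0 indicate rising inhibition; between -100 and 0 indicates cell death.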 A number with no mark means an inactive call. Active and inactive are the calls of the source. How the source made its calls: active means growth percent below 10; inactive means the rest.

The assay deals with SR leukemia. Put plainly: NCI-60 one-dose screen, 48 h (100 = growth as untreated, 0 = no growth, -100 = all killed). To be noted: 10 µM unless noted.
On to `COc1ccc(/C=N/NC(=O)c2c(N)nn(C)c2Nc2ccccc2)cc1Oc1ccccc1`, for which the growth is 87.8%.

On to `COc1ccc(/C=N/N=C(/c2ccccc2)c2ccc3nc(-c4ccc(Cl)cc4)[nH]c3c2)cc1`, for which the growth is 71.2%.

Consider `O=C(Nc1cc(C(F)(F)F)cc(C(F)(F)F)c1)Nc1ccc2oc(=O)ccc2c1`, for which the growth is 14%.

Take `COc1ccc(/C=N/NC(=O)CSc2nc(-c3cnccn3)cc(-c3cccs3)c2C#N)cc1OC`: the growth is 81.8%.

Turning to `CNC(=O)c1cc(N2CCc3cc(NC(=O)Nc4ccc(N5CCN(C)CC5)c(C(F)(F)F)c4)ccc32)ccn1`, the growth is -12.6% (active).

As to `Clc1cccc(/C=N/Nc2nc(N/N=C/c3cccc(Cl)c3)nc(N3CCCCC3)n2)c1`, the growth is 74.6%.

In the case of `NS(=O)(=O)c1nnc(/N=C/c2c(O)[nH]c3ccccc23)s1`, the growth is 98.3%.

As to `COc1ccc(-c2cc(-c3ccc(N(C)C)cc3)n3c(n2)nc2ccccc23)cc1`, the growth was 50.8%.

As for `Nc1nc(=O)n([C@H]2C[C@H](O)[C@@H](CO)O2)cc1C=O`, the growth is 107%.

For `Cc1ccc(-c2csc(N/N=C/c3cccs3)n2)cc1`, the growth was 56.1%.

Turning to `CCCCCCOC(=O)c1cc(-c2ccc(F)cc2)nc2ccccc12`, the growth is 107%.

On to `COc1cc2oc(-c3cccc(NC(=O)c4cccc([N+](=O)[O-])c4)c3)cc(=O)c2c(OC)c1OC`, for which the growth was 55.2%.

As for `COc1cccc(N2CCN(C3=C(Cl)C(=O)c4ncccc4C3=O)CC2)c1`, the growth is 4.42% (active).

As for `CCCCCCNC(=O)Oc1ccc(/C(=C(/C)c2ccc(Cl)cc2)c2ccc(OCCN3CCCCCC3)cc2)cc1`, the growth was 2.59% (active).

As to `C=C(C)[C@@H]1CC[C@]2(COCCCNCCCN)CC[C@]3(C)[C@H](CC[C@@H]4[C@@]5(C)CC[C@H](O)C(C)(C)[C@@H]5CC[C@]43C)[C@@H]12`, the growth was -33.1% (active).

Turning to `COc1ccc(/C(=N\NC(N)=S)c2ccc(Cl)cc2)cc1OC`, the growth was 29.3%.

For the molecule `Brc1ccc2[nH]cc(-c3nn4cc(-c5nccs5)nc4s3)c2c1`, the growth is 45.2%.

For `CN1c2ccccc2Sc2cc(/C=N/Nc3ccnc4cc(Cl)ccc34)ccc21`, the growth is -1.36% (active).

As to `Cn1c(SCC(=O)c2ccc(F)cc2)nc2ccccc2c1=O`, the growth is 93%.

For the molecule `CC(=O)OCCCCN1C=C/C(=C\C(=O)n2ccc3ccccc32)c2ccccc21`, the growth is 88.7%.

Consider `O=C(/C=C/c1ccc(F)cc1)Nc1cccc2cccnc12`, for which the growth was 103%.

For `CCCCOc1ccc(S(=O)(=O)N2CCN(c3nc(C)cc(N4CCOCC4)n3)CC2)cc1`, the growth was 42.4%.

Regarding `CCCNNC(=O)c1ccc(-c2ccc(NC(=O)CCCCCCC(=O)N[C@H](C(=O)N3C[C@H](O)C[C@H]3C(=O)N[C@@H](C)c3ccc(-c4scnc4C)cc3)C(C)(C)C)cc2)cc1`, the growth was 17.9%.

Regarding `CCOC(=O)c1cccc(NC2=C(Cl)C(=O)c3nc(C)ccc3C2=O)c1`, the growth is 37.1%.

In the case of `CC(C)(C)Nc1nc2c(OCCc3ccccc3)cccn2c1-c1cccc(Oc2ccccc2)c1`, the growth is 3.9% (active).

Take `O=C(CCCCCCNC(=O)c1csc(Br)n1)NO`: the growth is 23.9%.

Regarding `CCOC(=O)c1c(NC(=O)c2ccc(C(F)(F)F)cc2)sc2c3c(ccc12)OCN(C)C3`, the growth was -29.8% (active).

Take `O=C1C(N2CCN(c3ccccc3)CC2)=C(Cl)C(=O)c2ncccc21`: the growth was 3.69% (active).

As for `COc1ccccc1/C=C1\Oc2ccc(O)c(O)c2C1=O`, the growth was 99.6%.

In the case of `COc1cccc2c1C=CC1(O2)Oc2cccc(OC)c2C=C1C` (stereo not given), the growth was 12.8%.

On to `COc1ccc(C(C)=C(c2ccc(OCCN3CCCCCC3)cc2)c2ccc(OCCN3CCCCCC3)cc2)cc1`, for which the growth was -12.1% (active).

With `O=C(CCCCCCN1CC(=O)N2[C@@H](c3ccccc3Br)c3[nH]c4ccccc4c3C[C@H]2C1=O)NO`, the growth was 14%.

As for `Cc1ccc2c(n1)C(=O)C(Cl)=C(Nc1cccc(C(F)(F)F)c1)C2=O`, the growth was 9.01% (active).

`CCC(=C(c1ccc(OCCN2CCCCCC2)cc1)c1ccc(OCCN2CCCCCC2)cc1)c1ccc(Cl)cc1`: the growth was -5.89% (active).

With `CN1CCN(CCNc2nc(-c3cccc(NS(=O)(=O)c4cccc5c(N(C)C)cccc45)c3)cs2)CC1`, the growth was 23.4%.

For `CC(Nc1c(C#N)cnc2ccc(-c3cncc(-c4n[nH]c(=O)o4)c3)cc12)c1ccccc1` (stereo not given), the growth is 6.62% (active).

Consider `CC(=O)N(O)CCCCCNC(=O)CCC(=O)N(O)CCCCCNC(=O)CCC(=O)N(O)CCCCCN(CCCCCCCCCC[P+](c1ccccc1)(c1ccccc1)c1ccccc1)CCCCCCCCCC[P+](c1ccccc1)(c1ccccc1)c1ccccc1`, for which the growth was 1.64% (active).

Take `Cn1cc(-c2cc3ncnc(Nc4ccc(CC(=O)Nc5nc(C(C)(C)C)cs5)cc4)c3s2)cn1`: the growth is 36.2%.

Consider `CCOC(=O)C1=C(C)NC(C)=C(C(=O)OC(C)C)C1c1cccc(C#N)c1` (stereo not given), for which the growth was 90.9%.

With `Cc1cc2nc(C(Cl)Cl)nc(-c3ccc(S(=O)(=O)N(C)C)cc3)n2n1`, the growth is 11.8%.
